FBPA Giardia inh: inhibitors of Giardia lamblia fructose-1,6-bisphosphate aldolase. A8B2U2. purified Giardia FBPA. Potency, µM (titrated, usually from 59.6 µM), for inactives: at the highest dose activity, negative = inhibition, actives largely listed as inhibitors. hit rate 0.71% among 290,000. AID 2451; note: potency is the fitted concentration of half-maximal effect; % is set by controls: 0 for no effect and ±100 for the full control effect; nearly all actives have a fitted effect of over 55% in size
Target sequence (A8B2U2 whole entry, looked up): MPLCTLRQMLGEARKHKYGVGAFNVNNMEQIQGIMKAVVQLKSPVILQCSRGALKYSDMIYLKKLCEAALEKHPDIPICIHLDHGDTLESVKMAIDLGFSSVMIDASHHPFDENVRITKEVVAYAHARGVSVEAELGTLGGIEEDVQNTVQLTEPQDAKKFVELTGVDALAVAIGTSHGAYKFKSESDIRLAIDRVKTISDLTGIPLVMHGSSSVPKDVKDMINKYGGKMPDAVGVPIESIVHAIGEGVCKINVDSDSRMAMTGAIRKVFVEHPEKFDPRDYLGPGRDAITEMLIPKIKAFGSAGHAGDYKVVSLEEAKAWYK
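40 nM FBPA preincubated 10 min at RT with compound (up to 57.5 uM final), then substrate plus GAPDH/TPI/NAD/arsenate coupling and diaphorase/resazurin added. Fluorescence read after 20 min at RT, 525/598 nm.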
TbPYK inhibitor: T. brucei pyruvate kinase inhibition; AID 624173; Potency, µM (series often up to 76.8 µM), without a hit: at the highest dose activity, negative = inhibition, hits mostly inhibitors; hit rate 0.12% among 410,000; TbPYK enzyme, Kinase-Glo Plus ATP luminescence, 45 min; note: potency is the fitted concentration of half-maximal effect; % is set by controls: 0 for no effect and ±100 for the full control effect; nearly all actives have a fitted effect of over 50% in size
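Screened from lowest to highest concentration, compounds were pinned into TbPYK/substrate mixtures, and ADP (130 uM final) was added. Plates sat at room temperature for 45 min prior to Kinase-Glo Plus detection by luminescence.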
LmPK inh: inhibitors of Leishmania mexicana pyruvate kinase; purified LmPK, Kinase-Glo ATP luminescence, 1 h; Q27686; AID 1721; hit rate 0.37% among 290,000; Potency, µM (doses to about 57.5 µM), for inactives: top-dose activity change, negative = inhibition, usual class: inhibitors; note: potency is the fitted concentration of half-maximal effect; % is set by controls: 0 for no effect and ±100 for the full control effect
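Kinase-Glo luminescence read after 1 h RT reaction of 0.1 nM LmPK with 0.5 mM PEP and 0.1 mM ADP. Activity scaled between uninhibited and enzyme-free controls.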
Shiga inhibitor: Shiga toxin inhibition | Vero cells, Shiga toxin protein synthesis inhibition reporter | inhibition, % at 38.7 µM | hit rate 9.2% among 290,000 | AID 2315; in the data active = inhibition mostly above about 28%, no sharp cut-off; inactive = mostly below about 43%; note: 0% is about no effect
CHX counter: counter-screen hit for Shiga toxin inhibitors, cycloheximide. cell reporter, cycloheximide protein synthesis inhibition counterscreen. max response, %. hit rate 12% among 300,000. AID 2314; in the data active = max response mostly above about 13%, no sharp cut-off; inactive = mostly below about 14%; note: read at 38.3 µM for the half of the compounds with a filed dose; 0% is about no effect
RE007 growth inh: less growth of the S. pombe RE007 Vpr strain. S. pombe RE007 Vpr strain, BacTiter-Glo ATP luminescence, 24 h. hit rate 0.21% among 360,000. Potency, µM (highest dose often 92.2 µM), inactives show at the top dose activity change, negative = less growth, most hits filed as inhibitors; active = well fitted falling curve with a large enough effect; inconclusive = small, poorly fitted or top-dose-only effect; inactive = no such curve, though single readings can be large or run the other way; note: potency is the fitted concentration of half-maximal effect; % is set by controls: 0 for no effect and ±100 for the full control effect; nearly all actives have a fitted effect of over 50% in size
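Fission yeast RE007 carrying one integrated HIV-1 vpr copy, seeded at OD 0.01 in PMG+AL medium with 23 nL pinned compound. Grown 24 h at 30 degrees; viability read by BacTiter-Glo luminescence after 5 min.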
Active calls of the source: *; u = inconclusive; x = not tested or not shown; + = active, no number; [ ] = remark or other dose. The entries come from a sample that favours hits as a whole. Unless noted, calls come from the whole dose curve; as a rule, active = well fitted curve in the direction sought with a large enough effect; inconclusive = small, poorly fitted or top-dose-only effect, or another doubt; inactive = no such curve, though single readings can be large; an effect the other way counts as inactive or inconclusive.

SMILES	FBPA Giardia inh	TbPYK inhibitor	LmPK inh	Shiga inhibitor	CHX counter	RE007 growth inh
COC(=O)C(C)Sc1snnc1-c1ccccc1 (stereo unspecified)	-3.3%	-5.7%	8.7%	10.3	2.6	-5.4%
O=C(CSc1ccc(-c2ccccn2)nn1)N1CCc2ccccc21	u	1.8%	2.1%	42.0*	19.1	-17.4%
Cc1cc(SCc2sc(-c3ccc(C(F)(F)F)c(F)c3)nc2C)ccc1OCC(=O)O	7.4%	1.4%	x	-9.7	14.6	x
Fc1ccc(-n2nnc(-c3cnc4ccccc4c3)n2)cc1	5.2%	-8.8%	u	62.2*	46.2*	-5.4%
CCOC(=O)N1CCN(C(=O)c2ccccc2NC(=O)COc2ccccc2)CC1	x	-18.6%	-9.3%	108.6*	31.2*	-0.2%
COc1cccc(OCc2cc(C(=O)NCC3CCCCC3)no2)c1	-1.4%	-1.0%	4.4%	37.6*	35.0*	0.9%
COc1ccc(NC(=O)c2cc3nc(-c4ccc(C)c(C)c4)cc(C(F)(F)F)n3n2)cc1	x	2.4%	x	x	x	x
O=c1c2cc(N3CCOCC3)ccc2[nH]c(=S)n1Cc1ccccn1	u	-12.7%	11.2%	+	17.0*	-7.3%
O=C(NCCCn1ccnc1)c1cc(-c2cccc(O)c2)on1	-2.0%	-3.0%	2.5%	73.8*	31.0*	-6.5%
O=C(Cc1c[nH]c2ccccc12)OCC(=O)c1ccccc1	x	-10.4%	3.1%	5.4	48.5*	-5.7%
N#C/C(=N/Nc1ccc([N+](=O)[O-])cc1)C(=N)N1CCCCC1	-22.8%	2.4%	1.1%	104.5*	31.2*	-10.6%
COc1ccc(NC(=S)N2CCc3ccccc32)cc1OC	x	0.8%	-8.9%	90.3*	40.2*	-4.3%
COc1ccccc1CNC(=O)C1CCN(S(=O)(=O)c2ccc3c(ccn3C)c2)CC1	x	0.5%	x	x	x	x
CCS/C(N)=N/N=C/c1cc(C)ccc1O	8.9%	1.7%	-4.5%	50.5	52.9*	u
COc1ccc(OC)c(/C=C/C(=O)N2C(=O)c3cccc(N)c3C2=O)c1	0.5%	-2.3%	0.4%	23.5	1.0	-21.9%
Cc1ccc(NC(=O)CSc2cn(CC(=O)N3CCCC3)c3ccccc23)cc1Cl	x	-13.8%	x	x	x	x
COc1ccccc1C(=O)Nc1cc(-c2ccc(C)cc2)no1	-1.5%	-0.2%	-0.2%	83.0*	24.6*	-18.1%
C#CCCCO/N=C1/C[C@@H](O)[C@@H](O)[C@@H]2[C@@H]3C(=O)N(C[C@@H]4CCCO4)C(=O)[C@H]3CC[C@H]12	-0.7%[12.9 µM]	x	x	x	x	x
COc1ccc(CCNC(=O)c2ccc3ccccc3n2)cc1OC	-0.6%	16.1%	-0.9%	6.9	-0.9	2.5%
CCn1c(SCC(O)c2ccccc2)nnc1-c1ccccc1 (stereo unspecified)	3.5%	-7.4%	2.3%	28.2*	39.2*	4.0%
O=C(NCc1cccnc1)c1ccc(-c2cc(Cl)ccc2Cl)o1	-1.6%	-14.4%	8.3%	-13.9	1.1	-16.1%
NC1=NC(=O)/C(=C\c2ccco2)S1	u	-21.9%	10.5%	-5.1	16.7*	-22.2%
Cc1ccc2oc(C(=O)Nc3sc4c(c3C(=O)NCc3ccccc3)CCCC4)cc(=O)c2c1	x	2.0%	x	x	x	x
CCOC(=O)CNC(=O)CSc1nnc(NC(=O)c2ccc3c(c2)OCO3)s1	x	-3.6%	-13.5%	21.7*	12.0*	-27.0%
CS(=O)(=O)c1ccc(CNC(=O)[C@H]2C[C@@H]2[C@H](NP(=O)(c2ccccc2)c2ccccc2)c2ccccc2)cc1	-0.7%	x	x	x	x	x
SMILES	FBPA Giardia inh	TbPYK inhibitor	LmPK inh	Shiga inhibitor	CHX counter	RE007 growth inh
CCC(=O)Nc1nc(-c2ccc3c(c2)CC(C)N3S(C)(=O)=O)cs1 (stereo unspecified)	-11.7%	-6.7%	1.2%	39.3	26.2*	-13.3%
COc1cccc(CNCCSc2nnnn2C)c1OCc1ccc(Cl)cc1Cl	x	-7.0%	x	x	x	x
COc1ccccc1-c1cc(C(=O)NCCc2ccccc2)no1	-0.1%	2.9%	5.0%	147.0*	53.8*	-7.4%
CC[C@H](C)[C@H](N)C(=O)N[C@@H](CCCNC(=N)N)C(=O)N[C@@H](CCC(N)=O)C(=O)NCC(=O)N1CCC[C@H]1C(=O)N[C@@H](CCCCN)C(=O)N[C@@H](CCC(=O)O)C(=O)N1CCC[C@H]1C(=O)N[C@@H](Cc1ccccc1)C(=O)N[C@@H](CCCNC(=N)N)C(=O)N[C@@H](CC(=O)O)C(=O)N[C@@H](Cc1ccc(O)cc1)C(=O)N[C@H](C(=O)N[C@@H](CC(=O)O)C(=O)N[C@@H](CCCNC(=N)N)C(=O)N[C@@H](Cc1ccccc1)C(=O)N[C@@H](Cc1ccc(O)cc1)C(=O)N[C@@H](CCCCN)C(=O)N[C@H](C(=O)N[C@@H](CC(C)C)C(=O)O)[C@@H](C)O)C(C)C	0.5%	x	x	10.7	-1.8	x
CCn1ccc(C(=O)NC2CCCC2)n1	x	5.6%	0.8%	14.5	1.6	-13.4%
COc1ccc(OC)c(C2=Nn3c(nnc3-c3ccccc3O)SC2)c1	-11.0%	x	x	0.6	4.4	x
Cc1ccc2nc(-c3ccc(Cl)c(NC(=O)c4cccnc4)c3)oc2c1	x	-1.0%	x	x	x	x
Nc1ccc(-n2cc(-c3ccccc3)[nH]c2=S)cc1	21.6%	2.51µM*	u	60.7*	33.3*	11.5%
COc1ccc(N2CCN(C(CNC(=O)CC(C)C)c3ccc4c(c3)OCO4)CC2)cc1 (stereo unspecified)	x	2.2%	x	x	x	x
Cn1cc(C(=O)N/N=C/c2ccc3c(c2)OCO3)c2ccccc21	-14.3%	-14.3%	2.7%	57.9*	39.8*	-16.0%
CCC(C)NC(=O)c1ccc2c(c1)N=C(C)c1cc(C)ccc1S2 (stereo unspecified)	x	9.4%	x	x	x	x
CCN(CC)CCCC(C)n1c(-c2ccccc2)nc2c(NC3CCCCC3)nc(C)nc21 (stereo unspecified)	5.6%	x	x	x	x	x
Cc1cc(=O)oc(C)c1C(=O)Nc1ccc2ncccc2c1	-23.4%	-10.5%	2.0%	-9.0	0.4	6.5%
COc1cccc(-n2cc(-c3ccc(F)cc3)[nH]c2=S)c1	17.7%	u	-11.4%	85.6*	37.5*	11.8%
COC(=O)[C@H]1C[C@@H]2CC[C@@H](O)C[C@@H]2N1Cc1c(F)cccc1Cl	0.0%	x	x	x	x	x
O=C(/C=C/c1ccc2c(c1)OCO2)NC1CCCC1	4.9%	0.0%	0.6%	x	27.0*	-9.2%
Cc1ccc2c(c1)c1c3n2CCN(C(=O)c2cccc(C(F)(F)F)c2)C3CCC1 (stereo unspecified)	x	4.1%	x	x	x	x
O=C(Nc1ccc(Oc2ccccc2)nc1)C1CCCCN1Cc1ccc(O)cc1 (stereo unspecified)	x	x	-11.4%	12.2	19.5*	x
COc1ccc(C2C(C(=O)c3ccco3)=C(O)C(=O)N2CCCn2ccnc2)c(OC)c1 (stereo unspecified)	-12.7%	2.8%	2.4%	47.7	32.3*	-7.6%
COc1cc(NC(=O)CSC2=Nc3ccccc3N=C(c3ccc(F)cc3)C2)cc(OC)c1	x	-6.5%	x	x	x	x
